The list is not random: actives were taken first. Their share in the collection is about 4.1%.
IDE act – IDE (human) activation, cell-based. P14735. HEK cells, FAbeta-B cleavage, fluorescence polarization; 0% vehicle, 100% cell-free pure enzyme wells. activation, % at 5.96 µM. 340,000 compounds, 0.073% hits;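 active = activation above the mean of all tested compounds plus 3 SD, set per screening campaign, cut at about 17% in these data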
CaV13 FRET inh – Primary screen for inhibitors of IQ motif and Ca2+-dependent inactivation inhibitor domain binding in CACNA1D, Förster resonance energy transfer in living cells, …; HEK cells, CFP/YFP FRET ICDI-IQ, plate reader, 10 min; percent FRET-ratio fall versus neutral wells; inhibition, % at 12.3 µM; 340,000 compounds, 0.098% hits; AID 743397;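 active = mean replicate inhibition of at least 30% and at least 1% of replicates passing that level; inconclusive = only one of the two criteria is met; inactive = neither criterion is met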
ALR inh – human ALR oxidase inhibition via reduced H2O2; purified ALR, DTT oxidation, H2O2 HRP-luminol luminescence; inhibition, % (concentration not given with the values); 290,000 compounds, 3.8% hits; AID 485317;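 active = mean replicate inhibition above about 79%, with every replicate also reaching it, limit read from the data; inconclusive = only one of the two criteria met; inactive = mean below limit and not every replicate reaching it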
IDE inh – inhibitors of human insulin-degrading enzyme in cells; AID 434962; P14735; inhibition, % at 5.59 µM; HEK cells, FAbetaB cleavage, fluorescence polarization; 320,000 compounds, 0.41% hits;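 active = percent inhibition above the average of all tested compounds plus 3 SD, set per screening campaign, cut at about 16% in these data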;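 note: IDE supplied by intact live HEK cells; FP after avidin binding of uncleaved biotin substrate so inhibition keeps polarization high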
M18AAP inhibitor – PfM18AAP enzyme inhibition. recombinant PfM18AAP, H-Glu-NHMec fluorogenic cleavage. 290,000 compounds, 1.2% hits. inhibition, % at 7.35 µM;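 active = inhibition above the campaign mean inhibition over all tested compounds plus 3 SD, cut at about 28% in these data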
PolyA inhibitor – yeast polyadenylation inhibition; S. cerevisiae SKY197-pL101 polyadenylation reporter, beta-gal luminescence; efflux-impaired pdr1/pdr3 knockout yeast; score 100 = 6 SD above DMSO; activity score, % at 12 µM; 300,000 compounds, 0.02% hits;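 active = lowest replicate activity score at least 50, where 100 means six control SD above control mean; inconclusive = lowest score under 50 but half or more replicates reach 50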;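 note: yeast exposed to compound for 9 h at 30 °C; higher score means more reporter readthrough which indicates perturbed polyadenylation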
A number is an active result; n = inactive; u = inconclusive; x = no result shown.

SMILES | IDE act | CaV13 FRET inh | ALR inh | IDE inh | M18AAP inhibitor | PolyA inhibitor
O=C(C[C@@H]1C/C=C/CC[C@@H](Cc2ccc(F)cc2)C(=O)OC[C@H](Cc2ccccc2)NC1=O)N[C@H](CO)Cc1ccccc1 | n | n | n | n | x | x
CCC(C)Nc1nc2c(c(=O)n(C)c(=O)n2C)n1Cc1ccc(F)cc1 (stereo unspecified) | n | n | 90 | n | n | n
Cc1ccc(NC2CCCN(C(=O)c3cn4cc(Cl)ccc4n3)C2)cc1C (stereo unspecified) | n | n | 99 | n | n | n
Cc1ccc(NC(=O)c2ccc3c(c2)CCN3S(C)(=O)=O)cc1C | n | n | n | n | n | n
O=C(COc1cc(F)ccc1[N+](=O)[O-])Nc1cc(S(=O)(=O)N2CCCC2)ccc1Cl | n | n | x | x | x | x
Cn1ccnc1/C(=N\NC(=O)c1ccccc1)c1cccc([N+](=O)[O-])c1 | n | n | 95.5 | n | n | n
N#Cc1c(Cl)nc2c(c1C#N)CCCC2 | n | n | 97.2 | n | n | n
CC(Nc1nc(-c2ccc3c(c2)NC(=O)CO3)cs1)c1ccccc1 (stereo unspecified) | n | n | 98 | n | n | n
COc1ccc2c(C)c(C(=O)NCC(C)O)oc2c1OC (stereo unspecified) | n | x | n | n | n | n
O=C1NCN(c2ccccc2)C12CCN(c1nnnn1-c1ccccc1)CC2 | n | n | n | n | n | n
CCOC(=O)/C(C#N)=C/C=C1\C=Cc2ccccc2N1CC | n | n | n | n | n | n
Cc1ccc(C2(C)NC(=O)N(CC(=O)Nc3ccccc3N3CCCC3)C2=O)cc1 (stereo unspecified) | n | x | 76.5 | n | x | n
O=C(CN1CCN(c2ccc(O)cc2)CC1)Nc1cc([N+](=O)[O-])ccc1Cl | n | n | 98.9 | n | 33.2 | n
Cc1cc(C)c(C)c(S(=O)(=O)N2C(=S)NC(=O)C2C(C)C)c1C (stereo unspecified) | n | x | 96.3 | n | n | n
CC(Oc1cccc(Cl)c1)C(=O)Nc1ccc(N2CCOCC2)cc1N1CCOCC1 (stereo unspecified) | n | n | 98 | n | x | n
S=C(c1ccc(N2CCOCC2)cc1)N1CCCCC1 | n | x | 87 | n | n | n
COCCCNC(=O)c1cc2c(-c3ccc(Cl)cc3)nn(C)c2s1 | n | n | n | n | n | n
Nc1ccc2nc(COc3ccccc3)[nH]c2c1 | n | n | 91 | n | n | n
CCOc1ccc(NCc2cccn2-c2nnc(N3CCC(C(=O)NCCCN4CCCCC4)CC3)s2)cc1 | n | n | 99 | n | n | n
COc1ccc(CNC(=O)C(c2ccccc2F)N(C(=O)c2csnn2)C2CC2)cc1 (stereo unspecified) | n | n | n | n | n | n
c1ccc(-c2cc(N3CCCCCC3)n[nH]2)cc1 | n | n | 98 | n | n | n
COc1ccc(N2CCN(C(=O)CNC(=O)Cc3ccc(Cl)cc3)CC2)cc1 | n | n | n | n | n | n
O=C(Nc1ccc2snnc2c1)N1CCOCC1 | n | n | 77 | n | n | n
CC(=O)c1ccccc1NC(=O)COC(=O)CSCC(=O)Nc1cc(C)on1 | n | n | n | n | x | n
Cc1cccc(C)c1NC(=O)CNC(=O)CCNC(=O)c1ccco1 | n | n | n | n | x | x
SMILES | IDE act | CaV13 FRET inh | ALR inh | IDE inh | M18AAP inhibitor | PolyA inhibitor
CCC(=O)Nc1cccc(NC(=O)CSc2nc3c(c(=O)n(C)c(=O)n3C)n2C)c1 | n | n | n | n | n | n
C/C(=N\NC(=O)c1ccc([N+](=O)[O-])cc1)c1c(O)cc(C)oc1=O | n | n | n | n | n | n
Cc1cccc(N2CCN(C(=S)c3ccc([N+](=O)[O-])cc3)CC2)c1 | n | n | n | n | 30 | n
O=C(Cc1cccc2ccccc12)Nc1ccc(O)cc1C(=O)O | n | n | 97 | n | n | n
CCC1CCCCN1CCCNC(=O)c1ccc(N2CCOCC2)c(NS(=O)(=O)c2ccc(OC)cc2)c1 (stereo unspecified) | n | n | n | n | n | n
COc1ccc(-c2nc(CCl)cs2)cc1 | n | n | x | n | n | n
Cc1cccn2c(=O)nc(SCC(=O)N3CCN(c4ccccc4)CC3)nc12 | n | n | 86 | n | x | n
CC1CC(C)CN(C(=O)c2ccc3c(c2)N(Cc2ccccc2)CCS3)C1 (stereo unspecified) | n | x | x | n | n | n
Nn1cnnc1N/N=C/c1cc(Br)cc(Br)c1O | n | n | n | n | 52.2 | n
C[C@H](O)[C@@H]1C(=O)N2CCc3c([nH]c4ccccc34)[C@@H]2C[C@@H]1N(C)C(=O)OCc1ccccc1 | x | n | x | x | x | x
CC(C)(C)OC(=O)NCCc1nnc(SCC(=O)Nc2cccc(Cl)c2)o1 | n | n | n | n | n | n
CCCCN1CC(O)=C(c2nc3ccccc3[nH]2)C1=N | n | x | n | n | n | n
CC(C)CN(C(=O)CSc1nnc(-c2cccs2)n1C1CC1)C1CCS(=O)(=O)C1 (stereo unspecified) | x | n | x | x | x | x
Cc1ccc(C=Nc2ccc(N(C)C)cc2)o1 | n | n | 98.1 | n | n | n
Cc1ccc(N2CCN(C(=O)N3CCCC3)CC2)cc1Cl | n | n | 98.5 | n | n | n
COc1ccc(CC(=O)NNC(=O)COc2ccc(Cl)cc2C)cc1S(=O)(=O)N1CCOCC1 | n | n | n | n | x | x
CC1=C(C(=O)NC2CC(C)(C)Cc3c2cnn3-c2cccc(F)c2)OCCO1 (stereo unspecified) | n | n | 97 | n | n | n
COc1ccc(CN2CC(C(N)=O)Oc3ccccc32)cc1F (stereo unspecified) | n | n | 98.5 | n | n | n
COc1ccc([N+](=O)[O-])cc1NC(=O)CSc1nc(C)cc(C)n1 | n | n | x | n | 30.3 | n
Cc1ccc(-c2csc(NC(=O)/C=C/c3ccco3)c2C(=O)O)cc1 | n | n | 97.2 | n | n | n
O=C(CCN1C(=O)C2C3C=CC(C3)C2C1=O)N1CCN(c2ccc(F)cc2)CC1 (stereo unspecified) | n | n | 97 | n | n | x
COc1ccc(N2CCN(CC(=O)Nc3ccc(C)cc3)CC2)cc1 | n | n | 89.6 | n | n | n
COc1ccccc1NC(=O)c1ccc2c(c1)N(CC(=O)NC(C)C)C(=O)C(C)(C)O2 | n | n | x | n | n | n
O=S1(=O)CCC(N(N=Cc2ccco2)c2ccccc2)C1 (stereo unspecified) | x | n | x | x | x | x
[N-]=[N+]=NC(c1ccccc1)c1nc2ccccc2[nH]c1=O (stereo unspecified) | n | n | n | n | n | n
CCC(C(=O)NCC1CCCO1)N(Cc1ccc(F)cc1)C(=O)CNS(=O)(=O)c1ccccc1 (stereo unspecified) | n | n | n | n | n | n
CCOc1ccccc1OCCCC(=O)N1CCN(S(=O)(=O)c2ccc(C)cc2C)CC1 | n | n | n | n | x | x
COc1ccc(NC(=S)Nc2ncccc2C)cc1OC | n | n | 83 | n | n | n
CN/C=C1\C(=O)C(C)(C)Oc2ccc3ccc(=O)oc3c21 | n | x | n | n | n | n
